From ChEMBL document CHEMBL3433997, “St. Jude Leishmania screening dataset” (2016)

How the values were obtained:
Assay type in all cases: functional
[1] = biological target: Solute carrier family 2, facilitated glucose transporter member 1 (Homo sapiens) (UniProt P11166); experiment: ST_JUDE_LEISH: Cytotoxicity at 2uM final concentration against transgenic Leishmania Mexicana promastigotes LmGLUT1 that are glucose transport deficient and complemented with the human glucose transporter GLUT1. Activity is measured by DNA content using SYBR green in vitro
Chain of Solute carrier family 2, facilitated glucose transporter member 1 (Homo sapiens) (P11166 whole entry): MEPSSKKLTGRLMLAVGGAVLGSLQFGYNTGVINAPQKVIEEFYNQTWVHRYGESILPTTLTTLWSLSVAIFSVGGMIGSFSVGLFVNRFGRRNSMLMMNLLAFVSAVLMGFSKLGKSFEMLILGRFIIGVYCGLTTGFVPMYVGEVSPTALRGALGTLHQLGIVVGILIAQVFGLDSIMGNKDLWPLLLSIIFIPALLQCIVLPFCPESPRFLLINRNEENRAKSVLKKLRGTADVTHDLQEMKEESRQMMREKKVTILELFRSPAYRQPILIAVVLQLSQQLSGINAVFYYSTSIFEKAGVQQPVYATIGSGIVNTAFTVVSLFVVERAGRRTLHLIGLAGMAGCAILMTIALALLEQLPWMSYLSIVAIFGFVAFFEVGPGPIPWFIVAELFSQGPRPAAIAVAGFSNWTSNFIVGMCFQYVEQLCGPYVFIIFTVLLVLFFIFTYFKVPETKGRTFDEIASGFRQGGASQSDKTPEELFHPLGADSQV

[2] = biological target: Hexose transporter 1 (Plasmodium falciparum) (UniProt O97467); experiment: ST_JUDE_LEISH: Cytotoxicity at 2uM final concentration against transgenic Leishmania Mexicana promastigotes LmPfHT that are glucose transport deficient and complemented with the Plasmodium falciparum hexose transporter. Activity is measured by DNA content using SYBR green in vitro
[3] = biological target: Glucose transporter (Leishmania mexicana) (UniProt O61059); experiment: ST_JUDE_LEISH: Cytotoxicity at 2uM final concentration against transgenic Leishmania Mexicana promastigotes LmGT2 that are glucose transport deficient and complemented with the L. Mexicana glucose transporter 2. Activity is measured by DNA content using SYBR green in vitro

Row | SMILES | inhibition [1] [%] | inhibition [2] [%] | inhibition [3] [%]
1 | O=c1cc(NCCCNCc2ccc(Cl)c(Cl)c2)[nH]c2ccc(Cl)cc12 | 0.59 | 0.59 | -9.23
2 | CN(C)c1ccc(-c2csc(C(=O)NC3CCCCN(CCC(C)(C)C)C3)c2)cc1 (stereo not drawn) | 2.51 | 2.15 | 0.68
3 | Cc1ccc(CN(Cc2ccc(C(=O)N(C)C)cc2)Cc2ccc3c(c2)OCCO3)cc1C | 0.09 | 0.35 | 0.35
4 | Cn1ccc(-c2cccc(Nc3ccnc4cc(-c5nccs5)ccc34)c2)n1 | -0.21 | 0.32 | -0.17
5 | CC(C)Cn1c(Sc2ccc(C#N)c([N+](=O)[O-])c2)nnc1-c1cccc(Cl)c1 | 12.7 | 12.4 | 9.62
6 | CC(=O)Nc1ncc(C(=O)Nc2cccc(-c3ccc(-c4nc5cc(F)ccc5[nH]4)cc3)c2)s1 | 4.02 | 1.84 | 2.62
7 | CCCc1cc(OC)c(CC2c3cccc(O)c3CCN2C)cc1OC (stereo not drawn) | 0.68 | 0.4 | -0.12
8 | Cc1cccc2nc(-c3ccc(-c4cccc(CNCCNC(=O)c5ccnn5C)c4)s3)[nH]c12 | 3.8 | 4.31 | 3.87
9 | CCN(CC)C(=O)C1CCCN(c2cc(C)nc(Nc3ccc(Cl)cc3)n2)C1 (stereo not drawn) | 0.86 | 1.03 | 0.51
10 | CC1(C)NC(N)=NC(=N)N1OCCCc1cccc(C(F)(F)F)c1 | -0.43 | -0.35 | 1.25
11 | Cc1cc(-c2ccc(CNC3Cc4ccccc4C3)cc2)ccc1S(=O)(=O)NCCN1CCCC1 | 30.9 | 30.9 | 3.47
12 | CC1(C)N=C(N)N=C(N)N1OCc1cc(Cl)c(CON2C(N)=NC(N)=NC2(C)C)cc1Cl | 0.92 | 1 | -2.89
13 | Oc1ccc2ccccc2c1CNC1CCCCCC1 | 0.85 | 1.51 | 1.96
14 | N#Cc1ccc2c(c1)CCN(CCC1CCC(NC(=O)c3ccc(-c4ccccc4)s3)CC1)CC2 (stereo not drawn) | 4.75 | 3.75 | 2.43
15 | COc1ccc2c(c1)CCCC2NCCCCNC(=O)c1ccc(NC(=O)c2ccc(Cl)cc2)cc1 (stereo not drawn) | 1.92 | 0.37 | 0.82
16 | COc1ccc(NC(=O)[C@H](Cc2ccccc2)Nc2cc(C)nc(NCCc3ccc(F)cc3)n2)cc1 | 11.8 | 13 | 10
17 | COc1ccc(-c2cccc(NC(=O)c3cccc(C#N)c3)c2)cc1CNC(C)C | 9.6 | 8.42 | 5.03
18 | CCCNCc1ccc(-c2ccc(CNC3Cc4ccccc4C3)cc2)nc1 | -0.04 | 2.5 | 1.53
19 | CCOc1ccc(/C=C/C(=O)Nc2cccc3c2CCN(C)C3)cc1 | 8.24 | 7.2 | 6.27
20 | O=C(/C=C/c1ccc(Cl)c(Cl)c1)NCCCCCCN1CCCN(C(=O)Nc2cccc(Cl)c2)CC1 | -1.03 | 0.08 | -2.92
21 | CCOc1cc(C(=O)Nc2ccc3nc(N4CCCCC4)cc(C)c3c2)cc(OCC)c1OCC | 4.92 | 4.24 | 3.07
22 | COc1ccc(CCNCC(O)COc2nccc3c(S(=O)(=O)N4CCCNCC4)cccc23)cc1OC (stereo not drawn) | -1.57 | -1.2 | -2.89
23 | COc1cc2c(cc1NS(=O)(=O)c1ccc(OCc3ccc(Br)cc3)cc1)CCN(C1CCC1)CC2 | 0.64 | -0.8 | -0.51
24 | Cc1cc(C)c(NC(=O)N[C@H]2CCN(CCCCCNC(=O)/C=C/c3ccc(Cl)c(Cl)c3)C2)c(C)c1 | -0.8 | -0.95 | 1.3

Row | SMILES | inhibition [1] [%] | inhibition [2] [%] | inhibition [3] [%]
25 | Cc1cc(C2CCN(CCCCNC(=O)c3ccc(-c4ccc(C(F)(F)F)cc4)cc3)CC2)c(C)cc1OCCOC1CCCCO1 (stereo not drawn) | 1.45 | -0.6 | 2.21
26 | CC(C)N(Cc1ccccc1)C(=O)CN1C(=O)COc2ccc(S(=O)(=O)N3CCCCCC3)cc21 | 4.92 | 1.02 | 10.5
27 | Cn1cncc1CCN(Cc1ccc(-c2ccc(C(F)(F)F)cc2)cc1)C(=O)Cn1c(SCc2cccc(F)c2F)cc(=O)c2ccccc21 | 4.77 | 1.65 | 2.14
28 | COc1ccc(C2C(C(=O)Nc3ccc(C)cc3Br)c3ccccc3C(=O)N2C)cc1 (stereo not drawn) | 3.32 | 2.08 | 0.83
29 | O=C(NC1CCCCN(Cc2ccc3c(c2)OCCO3)C1)c1cc(-c2ccccc2F)cs1 (stereo not drawn) | 12.7 | 16.4 | 12.8
30 | COc1c(CN2CCCC2)cccc1-c1cc2c(-c3ccc(C(=O)O)c(C(C)C)c3)ccnc2[nH]1 | 3 | 2.05 | 2.09
31 | CC(=O)N(Cc1ccc(CC(C)NCCc2cccc(Cl)c2)cc1)Cc1ccc(CC(C)NCCc2cccc(Cl)c2)cc1 (stereo not drawn) | 83.6 | 72.7 | 99.7
32 | Fc1ccc2[nH]c(-c3cccc(-c4ccc(CN5CCN(c6ccncc6)CC5)cc4)c3)nc2c1 | 0.76 | 1.36 | 0.8
33 | Nc1ncc(-c2ccccc2)cc1-c1cccc2ncccc12 | 7.53 | 9.12 | 6.36
34 | Cc1cc(-c2ccc3c(c2)CCN(CCC2CCC(NC(=O)/C=C/c4cccc(F)c4)CC2)CC3)on1 (stereo not drawn) | 2.32 | 0.47 | 3.42
35 | CN(C)CCOC(=O)C1(O)CCC2CC1C2(C)C (stereo not drawn) | 2.52 | 2.06 | 2.45
36 | CCCn1c(Sc2ccc(C#N)c([N+](=O)[O-])c2)nnc1-c1ccc(N(C)C)cc1 | 5.64 | 4.8 | 3.14
37 | CC(C)(C)c1cc(C(=O)N2CCN(c3nccnc3C#N)CC2)n(Cc2ccccc2)n1 | 1.68 | 1.96 | 1.02
38 | CN1N=C2c3ccccc3CCC2C1c1ccc(C#N)cc1 (stereo not drawn) | 12.4 | 9.98 | 7.86
39 | C=CCc1cc(SC)ccc1Oc1ccc(N)cc1 | 1.84 | 2.06 | 1.08
40 | O=C(c1cccc(-c2noc(C(F)(F)F)n2)c1)N1CCN(c2ccncc2)CC1 | 11.1 | 10.9 | 10.8
41 | Cc1cc(N2CCOCC2)nc(Nc2ccc(NC(=O)Nc3ccc(F)cc3)cc2)n1 | -0.56 | -2.91 | 1.66
42 | COc1nc2c(CCN3CC[C@H](NCc4cc(C#N)c5c(c4)OCCO5)[C@H](O)C3)ccnc2cc1F | 14.4 | 18 | 3.29
43 | O=C(Nc1ccc(-c2ccccc2)cc1)Nc1cccc(Cn2ncc(N3CCNCC3)c(Cl)c2=O)c1 | -0.79 | 1.65 | 6.76
44 | Cc1c(CCNC(=O)CCCN2CC(C)CC(C)C2)c2ccccc2n1C (stereo not drawn) | 1.14 | 3.38 | 3.01
45 | CCOc1ccc(Nc2ccc3nonc3c2S(=O)(=O)Nc2ccc(OCC)cc2)cc1 | -0.07 | -0.32 | -0.61
46 | Cc1cc(C2CCN(CCCCNC(=O)c3ccc(NC(=O)c4ccc(Cl)cc4)cc3)CC2)c(C)cc1OCCN(C)C | 9.34 | 8.76 | 9.76
47 | CCCCN(CCCC)CCCCNc1c2ccc(Cl)cc2nc2ccc(OC)cc12 | 14.5 | 17.5 | 13.3
48 | CN(CCCCNC(=O)c1cc2ccccc2[nH]1)C1CC2(CCN(C(=O)OC(C)(C)C)CC2)c2ccccc21 (stereo not drawn) | -1.12 | -1.35 | -1.2

Row | SMILES | inhibition [1] [%] | inhibition [2] [%] | inhibition [3] [%]
49 | Cc1ccc(Nc2nccc(NCC(O)c3cccc(C(F)(F)F)c3)n2)cc1 (stereo not drawn) | 4.66 | 4 | 0.81
50 | COc1ccccc1C1CCN(C2CCC(NC(=O)/C=C/c3cccc(Cl)c3)CC2)CC1 (stereo not drawn) | 3.59 | 0.95 | -0.85
51 | N=C(/N=C(/NCCCCCCN/C(=N\C(=N)Nc1ccc(Cl)cc1)N1CCCCC1)N1CCCCC1)Nc1ccc(Cl)cc1 | -2.47 | -2.65 | -0.71
52 | Cn1ccc2c3c(N)nc(N)nc3ccc21 | 0.43 | 1.8 | 1.34
53 | O=C(Nc1ccc2c(c1)CCC2)c1ccc(CN2CCCN(Cc3cccc(O)c3)CC2)cc1 | 11.2 | 12.1 | 9.95
54 | O=C(/C=C/c1ccc(Cl)c(Cl)c1)NCCCCCN1CCCC(CNC(=O)Nc2ccc(C(F)(F)F)cc2)C1 (stereo not drawn) | 4.18 | 3.11 | 1.39
55 | CN(c1ccc2c(c1)nc(NC(=O)C1(c3cc(F)ccc3F)CC1)n2C)c1ccnc(Nc2cccc(CS(C)(=O)=O)c2)n1 | -0.91 | 0.33 | -1.29
56 | CN(C)CCCN(C)c1cccc2c1nc(-c1cccnc1)n2CCNCc1ccccc1 | 6.47 | 7.52 | 1.45
57 | Cc1ccc2nc(-c3ccc(C(=O)NC4CCN(Cc5ccccc5)CC4)s3)[nH]c2c1 | -1.39 | 1.8 | 1.22
58 | COc1ccc(NC(=O)/C=C/c2ccccc2Cl)cc1OCCN1CCC(N2CCN(C)CC2)CC1 | 4.65 | 6.39 | 0.87
59 | CCOC(=O)N1CCN(CCCNc2c3ccc(Cl)cc3nc3ccc(OC)cc23)CC1 | 4.11 | 3.33 | 1.42
60 | CC(=O)NCC(=O)NC1=NC(=N)N(OCc2ccc3ccccc3c2)C(C)(C)N1 | 2.26 | 1.66 | 0.35
61 | Cc1cc(NC(=O)NCCN2CCC(NS(=O)(=O)c3ccccc3F)CC2)c2ccccc2n1 | 1.57 | 2.12 | 0.24
62 | CC(C)c1sc(N2CCN(C)CC2)nc1C(=O)NCCc1cccc(Cl)c1 | 6.7 | 3.42 | 3.93
63 | CCN(CC)CCCC(C)Nc1cc(C)nc2cc(Cl)ccc12 (stereo not drawn) | 0.9 | 1.6 | 0.08
64 | CC(C)(C)c1ccc(NC(=O)N[C@@H]2CCN(c3ccnc4ccccc34)C2)cc1 | 0.09 | -0.25 | 0.79
65 | FC(F)(F)c1cc(Nc2ncnc3ccc(Br)cc23)ccc1OCc1ccccc1 | 6.39 | 3.97 | 3.84
66 | Cc1cc(N2CCOCC2)nc2ccc(NC(=O)c3ccc(Cl)c([N+](=O)[O-])c3)cc12 | 5.45 | 3.08 | 2.75
67 | COc1ccc2c(CNCCCCCCNCc3c(OC)ccc4cc(OC)ccc34)c(OC)ccc2c1 | 109 | 107 | 112
68 | Cc1ccc(NC(=O)c2cccc(N3CCN(c4ccncc4)CC3)c2)cc1F | 10.8 | 9.25 | 15.6
69 | O=C(/C=C/c1ccc(Cl)c(Cl)c1)NCCCCN1CCCN(C(=O)Nc2cc(Cl)cc(Cl)c2)CC1 | 0.48 | 0.76 | 0.06
70 | Cc1cccc2nc(-c3ccc(-c4cccc(CN5CCCCC5)c4)s3)[nH]c12 | 5.63 | 5.12 | 1.81
71 | O=C(NCC1CCN(Cc2cccc(C(F)(F)F)c2)C1)c1cc(-c2cccc(Cl)c2)cs1 (stereo not drawn) | 1.83 | 1.37 | -3.57
